# Measured values published in paper PMC7862700, “An all-to-all approach to the identification of sequence-specific readers for epigenetic DNA modifications on cytosine”.
# Legend:
# Assay in all cases: DAPPL (digital affinity profiling via proximity ligation, sequencing); 10 mM Tris-HCl pH 7.5, 50 mM NaCl, 1 mM DTT, 4% glycerol, room temperature, 30 min; GST-TFs on glutathione beads, 16-mer random dsDNA library, 0.1% formaldehyde crosslink after washing; high values mean tight binding
# FLI1 = target: T1, FLI1 (Homo sapiens, UniProt Q01543 1-452); settings: protein: recombinant; tags: N-terminal GST; dsDNA, one strand shown
# T1 sequence: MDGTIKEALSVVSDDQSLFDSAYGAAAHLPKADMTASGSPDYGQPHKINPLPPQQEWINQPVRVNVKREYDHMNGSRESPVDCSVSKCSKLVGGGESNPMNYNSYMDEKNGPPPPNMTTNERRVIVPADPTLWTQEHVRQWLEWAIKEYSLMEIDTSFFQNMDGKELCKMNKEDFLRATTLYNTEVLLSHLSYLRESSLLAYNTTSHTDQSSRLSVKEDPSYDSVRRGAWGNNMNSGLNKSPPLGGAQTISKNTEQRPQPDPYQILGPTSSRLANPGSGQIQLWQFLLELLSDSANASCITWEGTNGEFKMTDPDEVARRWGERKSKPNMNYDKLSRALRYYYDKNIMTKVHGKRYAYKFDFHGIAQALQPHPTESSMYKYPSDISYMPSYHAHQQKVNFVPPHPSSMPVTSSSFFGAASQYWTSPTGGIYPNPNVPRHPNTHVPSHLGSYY
# Outline: (§1)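 Human transcription factors fused to GST were expressed in yeast, captured on glutathione beads, given DNA barcodes and pooled with a GST-only negative control. Pools were incubated with 200 nmole of a 16-mer random double-stranded DNA library in Tris/NaCl/DTT/glycerol buffer at room temperature for 30 min. They were then washed, crosslinked with 0.1% formaldehyde, proximity-ligated (BsaI/T4 ligase, 1 h, 37 °C), PCR-amplified and sequenced on an Illumina NextSeq500. Binding signal is each 6-mer's read frequency for a factor divided by its frequency for the GST control.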
# ELK1 = target: T2, ELK1 (Homo sapiens, UniProt P19419 1-428); settings: protein: recombinant; tags: N-terminal GST; dsDNA, one strand shown
# T2 sequence: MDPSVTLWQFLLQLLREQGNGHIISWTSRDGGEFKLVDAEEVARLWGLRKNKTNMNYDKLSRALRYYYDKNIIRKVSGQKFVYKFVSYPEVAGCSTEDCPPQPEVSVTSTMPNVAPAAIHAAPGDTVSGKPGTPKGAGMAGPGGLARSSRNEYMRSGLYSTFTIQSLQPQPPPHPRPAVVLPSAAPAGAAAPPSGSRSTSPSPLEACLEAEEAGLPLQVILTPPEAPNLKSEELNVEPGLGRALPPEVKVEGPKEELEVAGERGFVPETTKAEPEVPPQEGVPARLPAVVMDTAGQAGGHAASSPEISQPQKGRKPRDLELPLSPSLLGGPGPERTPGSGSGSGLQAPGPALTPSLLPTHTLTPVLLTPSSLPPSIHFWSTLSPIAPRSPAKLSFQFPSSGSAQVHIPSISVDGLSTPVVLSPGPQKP
# Outline: as §1
# GABPA = target: T3, GABPA (Homo sapiens, UniProt Q06546 1-454); settings: protein: recombinant; tags: N-terminal GST; dsDNA, one strand shown
# T3 sequence: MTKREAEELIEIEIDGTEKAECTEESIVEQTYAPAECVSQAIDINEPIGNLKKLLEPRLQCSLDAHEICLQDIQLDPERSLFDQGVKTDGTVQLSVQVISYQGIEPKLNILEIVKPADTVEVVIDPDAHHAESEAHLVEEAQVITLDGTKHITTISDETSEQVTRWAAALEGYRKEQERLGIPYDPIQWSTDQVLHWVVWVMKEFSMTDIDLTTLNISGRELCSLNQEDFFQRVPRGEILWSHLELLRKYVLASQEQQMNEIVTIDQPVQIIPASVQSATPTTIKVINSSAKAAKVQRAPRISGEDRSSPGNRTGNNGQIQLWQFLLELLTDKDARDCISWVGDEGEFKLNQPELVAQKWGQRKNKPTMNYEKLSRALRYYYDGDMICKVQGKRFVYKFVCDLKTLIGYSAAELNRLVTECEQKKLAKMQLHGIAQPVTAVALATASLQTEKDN
# Outline: as §1
# ERG = target: T4, ERG (Homo sapiens, UniProt P11308 1-479); settings: protein: recombinant; tags: N-terminal GST; dsDNA, one strand shown
# T4 sequence: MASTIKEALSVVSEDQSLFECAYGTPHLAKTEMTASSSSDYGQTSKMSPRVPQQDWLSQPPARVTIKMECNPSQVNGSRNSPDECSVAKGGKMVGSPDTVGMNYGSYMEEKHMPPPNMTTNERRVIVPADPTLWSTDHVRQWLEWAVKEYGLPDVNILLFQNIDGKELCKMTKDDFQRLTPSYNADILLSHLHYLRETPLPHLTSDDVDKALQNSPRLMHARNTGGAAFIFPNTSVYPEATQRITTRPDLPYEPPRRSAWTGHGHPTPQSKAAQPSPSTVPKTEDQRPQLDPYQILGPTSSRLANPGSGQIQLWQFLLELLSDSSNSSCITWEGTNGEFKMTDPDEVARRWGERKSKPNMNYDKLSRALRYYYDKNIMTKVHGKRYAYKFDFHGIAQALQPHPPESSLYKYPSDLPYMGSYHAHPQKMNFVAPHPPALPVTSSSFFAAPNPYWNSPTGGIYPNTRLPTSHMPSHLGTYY
# Outline: as §1
# ELF1 = ELF1 (Homo sapiens, UniProt P32519 1-619); settings: protein: recombinant; tags: N-terminal GST; dsDNA, one strand shown
# Chain of ELF1 (P32519 whole entry): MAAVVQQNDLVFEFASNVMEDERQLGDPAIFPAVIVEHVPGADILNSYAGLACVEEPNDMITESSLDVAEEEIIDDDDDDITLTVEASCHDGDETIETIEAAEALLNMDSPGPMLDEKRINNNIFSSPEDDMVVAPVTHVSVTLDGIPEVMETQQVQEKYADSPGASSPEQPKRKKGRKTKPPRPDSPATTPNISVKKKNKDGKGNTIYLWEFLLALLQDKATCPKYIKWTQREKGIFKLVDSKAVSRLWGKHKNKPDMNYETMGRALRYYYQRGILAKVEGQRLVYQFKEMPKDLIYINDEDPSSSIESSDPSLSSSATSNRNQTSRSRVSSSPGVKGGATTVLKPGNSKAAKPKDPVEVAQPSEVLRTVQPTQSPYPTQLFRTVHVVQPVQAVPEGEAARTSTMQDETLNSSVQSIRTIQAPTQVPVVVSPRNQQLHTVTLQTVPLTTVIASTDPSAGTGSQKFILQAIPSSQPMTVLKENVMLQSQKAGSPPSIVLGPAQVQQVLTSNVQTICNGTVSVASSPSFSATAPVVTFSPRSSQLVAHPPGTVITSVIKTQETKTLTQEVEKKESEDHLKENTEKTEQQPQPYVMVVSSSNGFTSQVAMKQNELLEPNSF
# Outline: as §1
# EHF = target: T5, EHF (Homo sapiens, UniProt Q9NZC4 1-300); settings: protein: recombinant; tags: N-terminal GST; dsDNA, one strand shown
# T5 sequence: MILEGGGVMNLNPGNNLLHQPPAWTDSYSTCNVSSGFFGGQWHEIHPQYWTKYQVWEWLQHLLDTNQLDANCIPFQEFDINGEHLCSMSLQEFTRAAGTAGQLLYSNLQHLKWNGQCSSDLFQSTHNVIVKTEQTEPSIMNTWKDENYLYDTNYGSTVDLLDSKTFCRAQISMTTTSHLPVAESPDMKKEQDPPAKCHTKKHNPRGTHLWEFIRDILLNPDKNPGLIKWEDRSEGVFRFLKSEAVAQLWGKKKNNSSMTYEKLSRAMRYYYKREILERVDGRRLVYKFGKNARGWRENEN
# Outline: as §1
# SPI1 = SPI1 (Homo sapiens, UniProt P17947 1-270); settings: protein: recombinant; tags: N-terminal GST; dsDNA, one strand shown
# Outline: as §1
# SPIB = SPIB (Homo sapiens, UniProt Q01892 1-262); settings: protein: recombinant; tags: N-terminal GST; dsDNA, one strand shown
# Chain of SPIB (Q01892 whole entry): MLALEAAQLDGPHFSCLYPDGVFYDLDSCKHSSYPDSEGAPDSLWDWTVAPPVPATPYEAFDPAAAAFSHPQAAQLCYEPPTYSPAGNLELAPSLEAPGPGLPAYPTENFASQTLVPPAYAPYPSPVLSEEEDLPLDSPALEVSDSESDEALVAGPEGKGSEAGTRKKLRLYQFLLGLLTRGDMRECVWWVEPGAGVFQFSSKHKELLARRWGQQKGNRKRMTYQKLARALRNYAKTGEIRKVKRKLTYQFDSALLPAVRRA
# Outline: as §1
# ELK3 = target: T6, ELK3 (Homo sapiens, UniProt P41970 1-407); settings: protein: recombinant; tags: N-terminal GST; dsDNA, one strand shown
# T6 sequence: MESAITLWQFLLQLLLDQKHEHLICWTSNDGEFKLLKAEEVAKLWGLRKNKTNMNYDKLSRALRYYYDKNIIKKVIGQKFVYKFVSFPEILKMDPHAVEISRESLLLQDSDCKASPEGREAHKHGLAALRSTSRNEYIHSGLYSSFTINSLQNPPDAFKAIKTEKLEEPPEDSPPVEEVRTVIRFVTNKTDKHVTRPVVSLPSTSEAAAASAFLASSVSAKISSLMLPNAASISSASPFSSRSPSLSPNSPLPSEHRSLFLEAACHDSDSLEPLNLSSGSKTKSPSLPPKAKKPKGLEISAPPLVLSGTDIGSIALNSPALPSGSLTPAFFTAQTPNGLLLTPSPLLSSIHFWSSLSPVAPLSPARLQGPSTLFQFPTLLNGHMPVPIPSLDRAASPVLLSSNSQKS
# Outline: as §1
# FEV = target: T7, FEV (Homo sapiens, UniProt Q99581 1-238); settings: protein: recombinant; tags: N-terminal GST; dsDNA, one strand shown
# T7 sequence: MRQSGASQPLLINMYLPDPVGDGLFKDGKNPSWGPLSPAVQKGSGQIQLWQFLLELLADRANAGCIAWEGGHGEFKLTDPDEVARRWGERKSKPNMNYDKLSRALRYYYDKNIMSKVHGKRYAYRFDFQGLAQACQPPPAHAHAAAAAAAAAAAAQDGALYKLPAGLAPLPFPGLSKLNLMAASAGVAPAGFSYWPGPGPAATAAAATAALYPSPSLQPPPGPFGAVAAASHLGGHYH
# Outline: as §1
# ETV5 = ETV5 (Homo sapiens, UniProt P41161 1-510); settings: protein: recombinant; tags: N-terminal GST; dsDNA, one strand shown
# Chain of ETV5 (P41161 whole entry): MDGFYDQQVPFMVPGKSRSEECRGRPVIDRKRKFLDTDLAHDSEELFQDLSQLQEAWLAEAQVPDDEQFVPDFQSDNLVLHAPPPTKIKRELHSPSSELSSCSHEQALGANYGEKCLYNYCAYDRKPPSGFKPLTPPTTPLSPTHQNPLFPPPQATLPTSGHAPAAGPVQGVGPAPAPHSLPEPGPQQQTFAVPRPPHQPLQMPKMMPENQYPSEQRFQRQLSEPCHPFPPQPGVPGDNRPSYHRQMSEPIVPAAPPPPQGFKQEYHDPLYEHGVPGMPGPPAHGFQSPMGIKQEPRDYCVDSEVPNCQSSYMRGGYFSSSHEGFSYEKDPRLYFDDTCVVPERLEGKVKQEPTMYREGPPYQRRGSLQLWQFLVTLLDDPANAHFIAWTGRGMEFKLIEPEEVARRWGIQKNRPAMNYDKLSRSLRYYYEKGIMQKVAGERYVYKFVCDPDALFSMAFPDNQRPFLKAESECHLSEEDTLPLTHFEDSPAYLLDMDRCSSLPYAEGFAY
# Outline: as §1
# HSF1 = HSF1 (Homo sapiens, UniProt Q00613 1-529); settings: protein: recombinant; tags: N-terminal GST; chain copies: 3; dsDNA, one strand shown
# Chain of HSF1 (Q00613 whole entry): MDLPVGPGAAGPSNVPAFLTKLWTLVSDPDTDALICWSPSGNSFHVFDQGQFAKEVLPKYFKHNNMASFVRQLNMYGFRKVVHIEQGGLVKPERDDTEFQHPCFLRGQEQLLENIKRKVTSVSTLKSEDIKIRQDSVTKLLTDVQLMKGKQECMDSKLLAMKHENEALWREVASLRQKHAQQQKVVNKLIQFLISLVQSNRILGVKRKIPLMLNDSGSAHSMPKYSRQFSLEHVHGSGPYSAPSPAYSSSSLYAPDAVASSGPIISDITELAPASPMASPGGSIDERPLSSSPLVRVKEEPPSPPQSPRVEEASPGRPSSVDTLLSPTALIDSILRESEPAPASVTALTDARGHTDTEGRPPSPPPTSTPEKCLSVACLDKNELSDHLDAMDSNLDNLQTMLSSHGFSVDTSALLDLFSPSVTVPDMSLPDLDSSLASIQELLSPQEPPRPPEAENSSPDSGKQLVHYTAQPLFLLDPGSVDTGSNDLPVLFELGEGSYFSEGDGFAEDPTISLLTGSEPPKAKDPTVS
# Outline: as §1
# SPIC = target: T8, SPIC (Homo sapiens, UniProt Q8N5J4 1-248); settings: protein: recombinant; tags: N-terminal GST; dsDNA, one strand shown
# T8 sequence: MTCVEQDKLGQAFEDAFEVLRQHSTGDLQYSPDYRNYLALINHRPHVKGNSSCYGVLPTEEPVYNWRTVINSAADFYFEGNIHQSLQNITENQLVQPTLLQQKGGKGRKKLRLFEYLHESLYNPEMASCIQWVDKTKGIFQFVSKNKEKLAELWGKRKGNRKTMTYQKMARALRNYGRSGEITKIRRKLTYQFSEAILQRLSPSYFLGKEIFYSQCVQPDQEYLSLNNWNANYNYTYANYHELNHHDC
# Outline: as §1
# ELF4 = ELF4 (Homo sapiens, UniProt Q99607 1-663); settings: protein: recombinant; tags: N-terminal GST; dsDNA, one strand shown
# Chain of ELF4 (Q99607 whole entry): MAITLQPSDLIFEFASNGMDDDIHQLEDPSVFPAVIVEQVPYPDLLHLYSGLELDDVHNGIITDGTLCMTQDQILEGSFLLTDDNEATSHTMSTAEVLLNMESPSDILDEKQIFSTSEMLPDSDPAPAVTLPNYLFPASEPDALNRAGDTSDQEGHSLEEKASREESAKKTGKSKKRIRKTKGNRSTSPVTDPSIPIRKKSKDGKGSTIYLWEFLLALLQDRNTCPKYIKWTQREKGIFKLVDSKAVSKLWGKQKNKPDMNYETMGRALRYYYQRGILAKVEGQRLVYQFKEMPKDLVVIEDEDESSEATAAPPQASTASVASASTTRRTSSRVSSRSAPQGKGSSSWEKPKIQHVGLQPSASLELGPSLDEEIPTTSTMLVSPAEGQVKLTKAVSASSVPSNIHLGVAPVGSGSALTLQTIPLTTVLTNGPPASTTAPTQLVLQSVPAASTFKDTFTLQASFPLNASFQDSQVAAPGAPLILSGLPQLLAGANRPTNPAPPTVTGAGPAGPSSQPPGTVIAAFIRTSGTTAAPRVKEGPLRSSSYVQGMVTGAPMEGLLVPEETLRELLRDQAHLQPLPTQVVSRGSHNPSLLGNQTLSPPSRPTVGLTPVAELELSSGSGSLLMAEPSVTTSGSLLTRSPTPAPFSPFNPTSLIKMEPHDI
# Outline: as §1
# ELK4 = target: T9, ELK4 (Homo sapiens, UniProt P28324-2 1-405); settings: protein: recombinant; tags: N-terminal GST; dsDNA, one strand shown
# T9 sequence: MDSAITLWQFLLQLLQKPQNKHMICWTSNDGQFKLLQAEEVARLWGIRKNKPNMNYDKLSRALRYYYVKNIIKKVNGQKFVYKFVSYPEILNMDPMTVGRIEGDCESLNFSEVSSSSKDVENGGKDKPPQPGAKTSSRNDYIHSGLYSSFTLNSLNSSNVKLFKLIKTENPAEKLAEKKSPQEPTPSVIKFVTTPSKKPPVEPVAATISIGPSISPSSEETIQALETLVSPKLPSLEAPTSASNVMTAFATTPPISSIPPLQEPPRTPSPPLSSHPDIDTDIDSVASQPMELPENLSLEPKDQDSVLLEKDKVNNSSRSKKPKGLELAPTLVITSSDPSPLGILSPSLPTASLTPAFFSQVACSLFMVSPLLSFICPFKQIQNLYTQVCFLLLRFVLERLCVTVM
# Outline: as §1
# ETV2 = target: T10, ETV2 (Homo sapiens, UniProt O00321 1-342); settings: protein: recombinant; tags: N-terminal GST; dsDNA, one strand shown
# T10 sequence: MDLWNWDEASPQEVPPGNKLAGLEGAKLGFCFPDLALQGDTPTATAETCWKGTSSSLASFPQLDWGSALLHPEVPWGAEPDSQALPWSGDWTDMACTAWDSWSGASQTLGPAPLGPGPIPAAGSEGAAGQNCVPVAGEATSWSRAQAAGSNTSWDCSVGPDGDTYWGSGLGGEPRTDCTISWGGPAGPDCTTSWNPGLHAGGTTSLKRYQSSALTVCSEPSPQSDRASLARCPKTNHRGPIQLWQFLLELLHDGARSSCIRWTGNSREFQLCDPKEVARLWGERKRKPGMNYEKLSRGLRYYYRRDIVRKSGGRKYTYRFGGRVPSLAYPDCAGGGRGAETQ
# Outline: as §1
# ELF3 = target: T11, ELF3 (Homo sapiens, UniProt P78545 1-371); settings: protein: recombinant; tags: N-terminal GST; dsDNA, one strand shown
# T11 sequence: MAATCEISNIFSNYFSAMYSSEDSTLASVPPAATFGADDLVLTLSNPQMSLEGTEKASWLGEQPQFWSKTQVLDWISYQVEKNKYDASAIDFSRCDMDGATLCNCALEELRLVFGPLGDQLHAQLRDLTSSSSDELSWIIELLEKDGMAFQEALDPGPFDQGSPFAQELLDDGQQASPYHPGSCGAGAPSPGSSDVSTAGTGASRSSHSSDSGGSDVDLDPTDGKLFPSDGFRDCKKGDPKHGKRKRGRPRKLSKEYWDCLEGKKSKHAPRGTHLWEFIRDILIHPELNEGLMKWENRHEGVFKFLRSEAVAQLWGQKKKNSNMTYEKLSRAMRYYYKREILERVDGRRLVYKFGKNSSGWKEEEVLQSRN
# Outline: as §1
# CRX = CRX (Homo sapiens, UniProt O43186 1-299); settings: protein: recombinant; tags: N-terminal GST; dsDNA, one strand shown
# Chain of CRX (O43186 whole entry): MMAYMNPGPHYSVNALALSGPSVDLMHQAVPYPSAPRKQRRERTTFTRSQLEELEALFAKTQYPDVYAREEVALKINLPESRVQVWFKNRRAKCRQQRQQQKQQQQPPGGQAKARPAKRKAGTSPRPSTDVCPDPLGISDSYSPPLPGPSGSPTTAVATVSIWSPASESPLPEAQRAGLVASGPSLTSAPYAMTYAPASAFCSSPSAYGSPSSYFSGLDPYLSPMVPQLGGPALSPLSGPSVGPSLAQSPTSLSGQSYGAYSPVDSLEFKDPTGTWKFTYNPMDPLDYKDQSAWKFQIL
# Outline: as §1
# ETV1 = ETV1 (Homo sapiens, UniProt P50549 1-477); settings: protein: recombinant; tags: N-terminal GST; dsDNA, one strand shown
# Chain of ETV1 (P50549 whole entry): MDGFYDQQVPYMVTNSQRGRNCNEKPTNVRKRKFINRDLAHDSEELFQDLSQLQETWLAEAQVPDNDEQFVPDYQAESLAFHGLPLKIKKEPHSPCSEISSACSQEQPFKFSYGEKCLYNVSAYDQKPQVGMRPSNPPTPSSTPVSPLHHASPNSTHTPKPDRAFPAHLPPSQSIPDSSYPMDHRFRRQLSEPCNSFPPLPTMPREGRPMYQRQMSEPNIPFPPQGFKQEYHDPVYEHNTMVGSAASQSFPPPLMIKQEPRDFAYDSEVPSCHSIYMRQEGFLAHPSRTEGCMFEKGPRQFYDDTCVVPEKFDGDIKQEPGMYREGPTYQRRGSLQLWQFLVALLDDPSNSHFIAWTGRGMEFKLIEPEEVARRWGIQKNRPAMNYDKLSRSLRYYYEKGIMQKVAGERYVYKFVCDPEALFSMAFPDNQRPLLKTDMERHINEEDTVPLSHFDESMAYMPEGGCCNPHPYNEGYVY
# Outline: as §1
sequence,measurement,setting,value
TAACCT,binding signal,FLI1,"1.2 fold enrichment (6-mer frequency, TF over GST control)"
same,binding signal,ELK1,"1.32 fold enrichment (6-mer frequency, TF over GST control)"
same,binding signal,GABPA,"1.35 fold enrichment (6-mer frequency, TF over GST control)"
same,binding signal,ERG,"1.12 fold enrichment (6-mer frequency, TF over GST control)"
same,binding signal,ELF1,"1.35 fold enrichment (6-mer frequency, TF over GST control)"
same,binding signal,EHF,"1.29 fold enrichment (6-mer frequency, TF over GST control)"
same,binding signal,SPI1,"1.29 fold enrichment (6-mer frequency, TF over GST control)"
same,binding signal,SPIB,"1.31 fold enrichment (6-mer frequency, TF over GST control)"
same,binding signal,ELK3,"1.43 fold enrichment (6-mer frequency, TF over GST control)"
same,binding signal,FEV,"1.3 fold enrichment (6-mer frequency, TF over GST control)"
same,binding signal,ETV5,"1.29 fold enrichment (6-mer frequency, TF over GST control)"
same,binding signal,HSF1,"1.44 fold enrichment (6-mer frequency, TF over GST control)"
same,binding signal,SPIC,"1.17 fold enrichment (6-mer frequency, TF over GST control)"
same,binding signal,ELF4,"1.33 fold enrichment (6-mer frequency, TF over GST control)"
same,binding signal,ELK4,"1.46 fold enrichment (6-mer frequency, TF over GST control)"
same,binding signal,ETV2,"1.13 fold enrichment (6-mer frequency, TF over GST control)"
same,binding signal,ELF3,"1.29 fold enrichment (6-mer frequency, TF over GST control)"
same,binding signal,CRX,"1.67 fold enrichment (6-mer frequency, TF over GST control)"
same,binding signal,ETV1,"1.31 fold enrichment (6-mer frequency, TF over GST control)"
